PubChem BioAssay (Tox21)
Records with an inconclusive call do not appear. Unmarked numbers belong to inactive results. Activity calls are given as the source filed them. Calls come from the whole dose curve; as a rule, active = well fitted inhibition curve with a large enough effect in the signal ratio in the repeat runs (not every such curve was filed as active); inconclusive = weak or mixed curves, or effect the other way; inactive = no such curve, though single readings can be large or run the other way; the % refers to the signal ratio.

Biological target: Peroxisome proliferator-activated receptor delta (Homo sapiens) (UniProt Q03181)
Sequence (Q03181 whole entry, looked up): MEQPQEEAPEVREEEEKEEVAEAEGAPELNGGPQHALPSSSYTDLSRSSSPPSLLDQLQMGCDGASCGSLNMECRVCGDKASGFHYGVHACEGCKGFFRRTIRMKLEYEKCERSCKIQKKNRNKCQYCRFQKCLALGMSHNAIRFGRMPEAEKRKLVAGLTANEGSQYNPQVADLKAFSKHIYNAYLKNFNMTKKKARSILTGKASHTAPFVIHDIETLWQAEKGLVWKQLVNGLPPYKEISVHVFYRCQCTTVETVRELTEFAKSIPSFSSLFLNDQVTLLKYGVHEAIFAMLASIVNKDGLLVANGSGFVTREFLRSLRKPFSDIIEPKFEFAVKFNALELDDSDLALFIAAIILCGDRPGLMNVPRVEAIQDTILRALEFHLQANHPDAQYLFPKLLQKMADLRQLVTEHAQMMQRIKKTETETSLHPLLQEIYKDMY
Assay: qHTS assay to identify small molecule antagonists of the peroxisome proliferator-activated receptor delta (PPARd) signaling pathway (AID 743215);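 note: cells stimulated with agonist L165041 at 300 nM final during compound exposure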
Conditions: HEK293H PPARd-UAS-bla, beta-lactamase FRET ratio, antagonist, 17 h; series mostly up to 62 µM; ratio activity, negative = inhibition: at the top concentration
Source text: U.S. Tox21 Program National Center for Advancing Translational Sciences [NCATS] NIH Chemical Genomics Center [NCGC] U.S. Environmental Protection Agency [EPA] National Institutes of Environmental Health Sciences [NIEHS] National Toxicology Program [NTP] U.S. Food and Drug Administration [FDA] Tox21 Assay Overview: The peroxisome proliferator-activated receptors (PPARs) are lipid-activated transcription factors of the nuclear receptor superfamily with three distinct subtypes namely PPAR alpha, PPAR delta (PPARd) and PPAR gamma. All these subtypes heterodimerizes with Retinoid X receptor (RXR) and have different physiological functions. […] To identify the compounds that inhibit PPAR-delta signaling, GeneBLAzer PPAR delta UAS-bla HEK293H cell line (Invitrogen, Carlsbad, CA, USA) containing a beta-lactamase reporter gene under the control of an Upstream Activator Sequence (UAS) was used to screen the Tox21 compound library.
Tox21 Assay Protocol Summary: PPARd-bla cells were dispensed at 3000 cells/5uL/well in 1536-well black wall/clear bottom plates using a Multidrop Combi (Thermo Fisher Scientific, Waltham, MA) dispenser. After the assay plates were incubated at 37 C and 5% CO2 for 5 h, 23 nL of compounds dissolved in DMSO, positive controls or DMSO only was transferred to the assay plate by a Pintool station (Kalypsys, San Diego, CA), followed by addition of 1ul L165041 (300 nM, final concentration in the wells). The assay plates were incubated at 37 C for 17 h, and then 1 uL of LiveBLAzerTM B/G FRET substrate was added using a Bioraptr Flying Reagent Dispenser (FRD) workstation (Beckman Coulter, Indianapolis, IN, USA). The assay plates were incubated at room temperature for 2 h and fluorescence intensity was measured by an Envision plate reader (PerkinElmer, Shelton, CT).
% is set by controls: 0 for no effect and ±100 for the full control effect; potency is the fitted concentration of half-maximal effect.

SMILES | ratio activity, negative = inhibition | Potency
CCCCCCCCSC(=O)Oc1cc(Cl)nnc1-c1ccccc1 | 12.7% | 
CC(C)(C)c1cc(O)ccc1O |  | 54.9 µM (active)
CS(=O)(=O)Cl | 13.6% [at 80.4 µM] | 
COC(=O)c1ccccc1CS(=O)(=O)NC(=O)Nc1nc(OC)cc(OC)n1 | -4.88% | 
COP(=O)(O)OC | -0.651% [at 80.4 µM] | 
N[C@@H]1C[C@H]1c1ccccc1 | 9.43% | 
CN(C)C1CCCCC1 | 9.6% | 
C#CCOC(=O)/C=C(C)/C=C/CC(C)CCCC(C)C (stereo not given) | -4.38% | 
C(COCC1CO1)OCC1CO1 (stereo not given) | 6.95% | 
CC(Cc1ccccc1)NCCCCl (stereo not given) | 4.66% | 
CCOC(=O)NC(C)(C)Cc1ccc(Cl)cc1 | 0.802% | 
ClCCN1CCCC1 | 0.503% | 
Cn1c(N)nc2c3cccnc3ccc21 | 8.96% | 
O=C(O)CBr | 12.1% | 
CCN[C@H](C)Cc1cccc(C(F)(F)F)c1 | -2.13% [at 80.4 µM] | 
C=CC1(C)OC(=O)N(c2cc(Cl)cc(Cl)c2)C1=O (stereo not given) |  | inactive
c1cncc([C@@H]2CCCCN2)c1 | 7.99% | 
CCCOc1nn(C(=O)NS(=O)(=O)c2ccccc2C(=O)OC)c(=O)n1C | 0.579% | 
Cc1ccc2c(c1)C1CN(C)CCC1N2 (stereo not given) | -11% [at 28.9 µM] | 
ClCC1CO1 (stereo not given) | 10.7% | 

SMILES | ratio activity, negative = inhibition | Potency
O=S1(=O)OCCO1 | 0.245% [at 80.4 µM] | 
Cn1c(CCCC(=O)O)nc2cc(N(CCCl)CCCl)ccc21 | 0.471% | 
OCC(Cl)CCl (stereo not given) | 3.51% | 
O=C(Cl)c1ccccc1 | -1.66% [at 80.4 µM] | 
COC1=CC(=O)O[C@@H](/C=C/c2ccccc2)C1 | 0.499% [at 80.4 µM] | 
NNC(N)=O | 4.06% [at 80.4 µM] | 
N=C(N)[Se] | -1.42% [at 80.4 µM] | 
CC[C@@H](CO)NC(=O)[C@@H]1C=C2c3cccc4[nH]cc(c34)C[C@H]2N(C)C1 | -1.37% | 
CCC1(CC)C(=O)C=CNC1=O | -16% | 
Cc1cccc2sc3nncn3c12 | 13.7% | 
CC(C)(N)Cc1ccccc1Cl | -1.05% | 
BrCC1CO1 (stereo not given) | -4.6% [at 80.4 µM] | 
CCOC(=O)C(Cl)Cc1cc(-n2nc(C)n(C(F)F)c2=O)c(F)cc1Cl (stereo not given) | -16.4% | 
Cl/C=C/CCl | 4.78% [at 80.4 µM] | 
NNCc1ccccc1 | -1.01% [at 80.4 µM] | 
[O-][Br+2]([O-])O | 1.68% | 
CC(C)(O)C(Cl)(Cl)Cl | 2.03% | 
NC1(c2ccccc2)CCCCC1 | -11.6% [at 80.4 µM] | 
COC(=O)[C@@H](N)CCCN/C(N)=N/[N+](=O)[O-] | 2.38% | 
CCOC(=O)COc1ccc(Cl)cc1Cl | 12.7% | 
